Screens as filed in PubChem.
Giardia FBPA inh – Giardia lamblia aldolase inhibition; hit rate 0.71% among 290,000; A8B2U2; Potency, µM (highest dose often 59.6 µM), actives largely listed as inhibitors; purified Giardia FBPA; also: nearly all actives have a fitted effect of over 55% in size
Target sequence (A8B2U2 whole entry, looked up): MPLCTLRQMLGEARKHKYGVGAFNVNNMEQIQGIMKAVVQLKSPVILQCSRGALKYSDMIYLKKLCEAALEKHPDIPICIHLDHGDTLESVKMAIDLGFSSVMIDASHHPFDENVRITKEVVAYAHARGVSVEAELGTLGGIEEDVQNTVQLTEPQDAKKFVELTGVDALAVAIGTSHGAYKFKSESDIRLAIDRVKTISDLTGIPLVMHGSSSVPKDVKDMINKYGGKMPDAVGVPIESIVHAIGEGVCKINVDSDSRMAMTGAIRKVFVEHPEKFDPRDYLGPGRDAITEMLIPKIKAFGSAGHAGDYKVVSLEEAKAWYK
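40 nM FBPA preincubated 10 min at RT with compound (up to 57.5 uM final), then substrate plus GAPDH/TPI/NAD/arsenate coupling and diaphorase/resazurin added. Fluorescence read after 20 min at RT, 525/598 nm.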
CHX counter – counter-screen for Shiga toxin inhibitors: cycloheximide protein synthesis inhibition. cell reporter, cycloheximide protein synthesis inhibition counterscreen. max response, %. hit rate 12% among 300,000. AID 2314; in the data active = max response mostly above about 13%, no sharp cut-off; inactive = mostly below about 14%; also: read at 38.3 µM for the half of the compounds with a filed dose
Sm TGR inh – blocks Schistosoma mansoni thioredoxin glutathione reductase. Q962Y6. purified TGR, DTNB reduction, TNB absorbance 405 nm. Potency, µM (series often up to 114 µM), most hits filed as inhibitors. hit rate 3% among 360,000. AID 485364; also: nearly all actives have a fitted effect of over 60% in size
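First, TGR (20 nM dispensed) and NADPH were mixed with compound. Second, a 15 min room-temperature incubation followed. Third, further NADPH and then DTNB were added to start the reaction. Finally, TNB absorbance was monitored kinetically.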
LmPK inh – inhibitors of Leishmania mexicana pyruvate kinase | Q27686 | purified LmPK, Kinase-Glo ATP luminescence, 1 h | Potency, µM (top dose mostly 57.5 µM), usual class: inhibitors | hit rate 0.37% among 290,000
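Purified LmPK (0.1 nM) converted ADP (0.1 mM) to ATP with PEP (0.5 mM) in imidazole buffer pH 7.2 with KCl and MgCl2, 1 h at room temperature. ATP was read by Kinase-Glo luminescence; data normalized to uninhibited and no-enzyme controls.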
Shiga toxin inh – blocks Shiga toxin action in Vero cells | Vero cells, Shiga toxin protein synthesis inhibition reporter | inhibition, % at 38.7 µM | hit rate 9.2% among 290,000 | AID 2315; in the data active = inhibition mostly above about 28%, no sharp cut-off; inactive = mostly below about 43%
Tb PYK inh – T. brucei pyruvate kinase inhibition; AID 624173; Potency, µM (highest dose often 76.8 µM), usual class: inhibitors; TbPYK enzyme, Kinase-Glo Plus ATP luminescence, 45 min; Q57TT1; hit rate 0.12% among 410,000; also: nearly all actives have a fitted effect of over 50% in size
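Assay buffer: 50 mM TEA pH 7.2, 100 mM KCl, 10 mM MgCl2, 0.05% BSA, 0.01% Tween-20. Pyruvate kinase from T. brucei plus substrate met compound, then ADP (130 uM final). Luminescence was read post 45 min RT.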
Each line names hits and unclear results; the compound was inactive in the other large screens. This is one part of a sample in which hits are shown more often than they occur. Unless noted, calls follow the shape of the dose curve; as a rule, active = well fitted curve in the direction sought with a large enough effect; inconclusive = small, poorly fitted or top-dose-only effect, or another doubt; inactive = no such curve, though single readings can be large; an effect the other way counts as inactive or inconclusive.

N#C/C(=C(/O)CN1CCOCC1)c1nc(-c2ccccc2)cs1	none
Cc1ccc(/C=N/NC(=O)c2ccc(Cn3cc([N+](=O)[O-])cn3)o2)cc1	Shiga toxin inh 21
Cc1ccc(NC(=O)c2ncn(CCCNCCCc3ccccc3)n2)cc1C	none (no result: Giardia FBPA inh, CHX counter, Sm TGR inh, LmPK inh, Shiga toxin inh)
O=C(NCCn1cc(SCc2ccccc2Cl)c2ccccc21)c1cccs1	none (no result: Giardia FBPA inh, CHX counter, LmPK inh, Shiga toxin inh)
COC(=O)N/N=C/c1ccc(-c2ccccc2Cl)o1	CHX counter 41, Shiga toxin inh 41
O=C1c2ccccc2C(=O)c2c(NCc3cccnc3)cccc21	none
Cc1ccc(-c2cc(NC(=O)c3cccc(C)c3)on2)cc1	none (no result: Giardia FBPA inh, CHX counter, LmPK inh, Shiga toxin inh)
CC(OC(=O)CCc1nc2ccccc2c(=O)[nH]1)C(=O)c1ccc(C(C)(C)C)cc1 (centres undefined)	CHX counter 22.3, Shiga toxin inh 60.0
Cc1ccc(C(=O)N/N=C\c2ccc(OC(=O)c3cccc(F)c3)cc2)cn1	none
CCCCN(CC(O)COc1cccc(C)c1)CC(O)COc1cccc(C)c1 (centres undefined)	none
CCOC(=O)C1(C)CCCN(C(=O)c2ccc(C#N)cc2)C1 (centres undefined)	none (no result: Giardia FBPA inh, CHX counter, Sm TGR inh, LmPK inh, Shiga toxin inh)
Cc1c(NC(C)c2ccccc2O)c(=O)n(-c2ccccc2)n1C (centres undefined)	Sm TGR inh 40µM
CCOC(=O)CC(NS(=O)(=O)c1ccc2[nH]c3c(c2c1)CCCC3)c1ccccc1Cl (centres undefined)	none (no result: Giardia FBPA inh, LmPK inh)
Cc1ccc(C)c(-n2c(Cc3cccs3)n[nH]c2=S)c1	LmPK inh 10µM, Tb PYK inh inconclusive
O=C(N/N=C/c1cccc2nccnc12)c1ccccc1O	Giardia FBPA inh inconclusive, CHX counter 19, Shiga toxin inh 37
CN1N=C2c3ccccc3CCC2C1c1ccc(Cl)cc1 (centres undefined)	CHX counter 35, Shiga toxin inh 72
O=C(CCN1C(=O)c2ccccc2S1(=O)=O)NCc1ccc(F)cc1	none (no result: Giardia FBPA inh, CHX counter, LmPK inh, Shiga toxin inh)
CC/C(=N\NC(=O)c1ccccc1O)c1c(O)n(C2CCCCC2)c(=O)[nH]c1=O	CHX counter 23, Sm TGR inh inconclusive, Shiga toxin inh 52 (no result: Giardia FBPA inh)
CCCC(=O)N1CCN(c2ccc(NC(=O)c3cc4ccccc4o3)cc2Cl)CC1	Giardia FBPA inh 10µM
Cc1ccccc1Nc1nc(N)nc(-c2oc3ccccc3c2C)n1	CHX counter 64.0, Shiga toxin inh 121.7
Cc1nc(N2CCOCC2)c2c(C(=O)N3CCN(c4cc(Cl)ccc4C)CC3)c(C)oc2n1	none (no result: Giardia FBPA inh, CHX counter, LmPK inh, Shiga toxin inh)
COc1ccc([C@H]2[C@H](C(=O)OC(C)(C)C)N3N=Cc4ccccc4C3C23C(=O)c2ccccc2C3=O)c(OC)c1 (some centres undefined)	CHX counter 18, Shiga toxin inh 45
C/C=C\C(=O)N(CC)c1ccccc1C	none (no result: CHX counter, Sm TGR inh, LmPK inh, Shiga toxin inh)
Cc1ccc(CN(C)C(=O)c2ccccc2Oc2ccccc2)o1	Sm TGR inh 7.9µM, Tb PYK inh inconclusive
Cc1cccc(C)c1OCc1cc(C(=O)N(Cc2nccn2C)C(C)C)no1	CHX counter 19
CCCSCCCNC(=O)c1cc2n(n1)CCCN(Cc1ccc(C)cc1)C2=O	none (no result: Giardia FBPA inh, CHX counter, LmPK inh, Shiga toxin inh)
O=C(/C=C/c1ccco1)Nc1cc(Cl)ccc1C(=O)O	Sm TGR inh inconclusive, Tb PYK inh inconclusive
CCC(=O)N1CCN(c2ccc(NC(=O)c3cc4ccccc4o3)cc2Cl)CC1	Giardia FBPA inh inconclusive, CHX counter 17
CCOC(=O)c1c(SCC(=O)Nc2nccs2)nc(C)c(C)c1C	CHX counter 26.2, Shiga toxin inh 36.3 (no result: Giardia FBPA inh)
NC(=S)Cc1nc(-c2ccccc2)cs1	none
O=[N+]([O-])c1ccc2nc(-[n+]3c(-c4ccccc4)cc(-c4ccccc4)cc3-c3ccccc3)[nH]c2c1	none
COc1ccc(Cn2c(=O)c3cccnc3n(Cc3cccc(F)c3)c2=O)cc1	none (no result: Giardia FBPA inh, CHX counter, LmPK inh, Shiga toxin inh)
CN(C)C(=O)Oc1ccc(C(=O)c2ccccc2)cc1	CHX counter 40.0, Shiga toxin inh 42.3
NC(=S)NN=CCn1cc([N+](=O)[O-])c(=O)[nH]c1=O	none (no result: Giardia FBPA inh, CHX counter, Sm TGR inh, LmPK inh, Shiga toxin inh)
CC(=NOC(=O)C1CCCCC1)c1nccs1	none (no result: Giardia FBPA inh, CHX counter, Sm TGR inh, LmPK inh, Shiga toxin inh)
COc1ccc(C(=O)COc2cccc(NC(=O)c3ccco3)c2)cc1	CHX counter 12, Sm TGR inh inconclusive
CCOC(=O)c1cc(C)n(CCc2ccccc2)c1C	CHX counter 22
COc1ccc(NC(=O)CC2C(=O)N(c3cccc(OC)c3)C(=O)N2Cc2ccc3c(c2)OCO3)cc1 (centres undefined)	none (no result: Giardia FBPA inh, CHX counter, LmPK inh, Shiga toxin inh)
c1ccc(CSCc2cn3ccccc3n2)cc1	CHX counter 46.9, Shiga toxin inh 112.3
Cn1cccc1C(=O)N1CCC2(CCN(C(=O)Nc3ccccc3)CC2)CC1	none (no result: CHX counter, Sm TGR inh, LmPK inh, Shiga toxin inh)
COc1ccc(CN2CCNC(=O)C2CC(=O)NCC2CCOCC2)c(F)c1 (centres undefined)	Sm TGR inh inconclusive (no result: Giardia FBPA inh)
